D2 ag-1 = HTS Assay for Allosteric Agonists of the Human D2 Dopamine Receptor: Primary Screen for Agonists; D(2) dopamine receptor (Homo sapiens), P14416; HEK293 T-REx D2 cells, calcium flux agonist mode; activation, % at 2 µM; 340,000 tested, 0.53% active; AID 485358, 2010;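 active = activation over 3 SD above normal in the single-dose calcium agonist read, cut at about 30% in these data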; note: 0% is about no effect
Target sequence (P14416 whole entry, looked up): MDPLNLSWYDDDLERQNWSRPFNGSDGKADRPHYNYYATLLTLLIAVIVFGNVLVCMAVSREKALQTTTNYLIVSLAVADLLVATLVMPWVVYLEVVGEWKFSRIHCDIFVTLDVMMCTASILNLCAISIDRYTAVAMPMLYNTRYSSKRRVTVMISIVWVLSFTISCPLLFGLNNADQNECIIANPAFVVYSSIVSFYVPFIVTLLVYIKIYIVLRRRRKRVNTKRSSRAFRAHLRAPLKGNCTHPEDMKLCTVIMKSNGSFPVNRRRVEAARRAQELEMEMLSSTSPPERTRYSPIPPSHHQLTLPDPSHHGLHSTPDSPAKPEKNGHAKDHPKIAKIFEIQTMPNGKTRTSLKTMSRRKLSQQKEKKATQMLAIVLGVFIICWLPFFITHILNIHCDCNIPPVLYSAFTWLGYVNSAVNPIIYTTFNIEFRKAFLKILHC
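Tetracycline-induced HEK293 T-REx cells with force-coupled D2 receptor, plated overnight at 30 C, loaded with no-wash calcium dye. After a 10 s baseline, compound was pin-added and calcium flux read kinetically for 180 s; calcium rises flagged agonists.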
D2 PAM-1 = Beta-Arrestin HTS for Positive Allosteric Modulators of the Human D2 Dopamine Receptor: Potentiators. DiscoveRx D2 beta-arrestin cells, luminescence, 90 min; 100% = 57 uM dopamine signal. 360,000 tested, 0.23% active. D(2) dopamine receptor (Homo sapiens), P14416. potentiation, % (no concentration beside the values). AID 624464, 2012; in the data active = potentiation above about 50%; inconclusive = mostly about 30% to 49%
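PathHunter D2 cells, attached overnight at 37 deg C, received compound in DMSO plus dopamine at EC20 (50 nM final) for 90 min at 37 deg C. Beta-arrestin recruitment was read as luminescence after 1 h with detection reagent at ambient temperature.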
D2 ag-2 = Beta-Arrestin HTS for Positive Allosteric Modulators of the Human D2 Dopamine Receptor: Agonists; 360,000 tested, 0.084% active; DiscoveRx PathHunter D2 beta-arrestin, luminescence, 90 min; 100% = 57 uM dopamine signal; activation, % (no concentration beside the values); D(2) dopamine receptor (Homo sapiens), P14416; in the data active = activation above about 40%; inconclusive = between about 15% and that limit
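Agonist mode: compounds alone added to overnight-plated D2 PathHunter cells for 90 min at 37 C, with 57 uM final dopamine (EC100) defining full response. Beta-arrestin recruitment detected by chemiluminescent reagent, read after 1 h at ambient temperature.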
D2 PAM-2 = HTS Assay for Positive Allosteric Modulators of the Human D2 Dopamine Receptor: Primary Screen for Potentiators. D(2) dopamine receptor (Homo sapiens), P14416. HEK293 T-REx D2, calcium flux, EC20 dopamine potentiation. potentiation, % at 10 µM. 340,000 tested, 0.34% active;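 active = potentiation over 3 SD above the plate norm, cut at about 30% in these data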; note: 0% is about no effect
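Potentiation of an EC20 dopamine calcium response is measured in a force-coupled, tetracycline-inducible Hek293 Trex D2 line. Compound-only kinetic reads over 180 s flag agonists before dopamine addition.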
D2 antag = HTS Assay for Allosteric Antagonists of the Human D2 Dopamine Receptor: Primary Screen for Antagonists | 340,000 tested, 2% active | HEK293 TREx D2 cells, calcium flux, dopamine EC80 | inhibition, % at 10 µM; in the data active = inhibition above about 30%; inactive = below that, where a call was filed; note: 0% is about no effect
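Inhibition of EC80 dopamine-driven calcium flux, recorded kinetically, defines activity here; cells are a tetracycline-induced HEK293 T-REx line expressing force-coupled D2.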
* = called active by the depositor; ? = inconclusive; nt = no result shown. A selection: hits, their analogues and other compounds. The true share with any hit is near 2.4%.

SMILES | D2 ag-1 | D2 PAM-1 | D2 ag-2 | D2 PAM-2 | D2 antag
Cc1cc(C)c(C#N)c(N2CCN(S(=O)(=O)Cc3ccccc3)CC2)n1 | -1.8 | -6.1 | -5.8 | 11.7 | -12.7
O=C(CSc1ccc(Br)cc1)NCC(c1ccco1)N1CCCCC1 (centres undefined) | 0.3 | 3.1 | -4.3 | 0.2 | 38.9*
Cc1nn(C)c2c1c(-c1ccccc1)cc(=O)n2C(C)C(=O)NCCc1ccc(Cl)cc1 (centres undefined) | nt | nt | nt | 10.6 | nt
CCn1cc(C(=O)OCC(=O)Nc2cc(OC)cc(OC)c2)c(=O)c2ccc(C)nc21 | -0.5 | nt | nt | -2.3 | nt
CCOC(=O)CN1C(=O)C(Sc2n[nH]c(-c3ccc(C)cc3)n2)CCc2ccccc21 (centres undefined) | 0.1 | -27.0 | -4.1 | -20.8 | 60.8*
COc1cc(/C=N/Nc2ccc3ccccc3c2)ccc1OC(=O)c1ccco1 | -0.6 | 50.6* | 8.4 | -5.4 | 17.5
CC(=O)Nc1ccc(S(=O)(=O)c2ccc([N+](=O)[O-])cc2)cc1 | 0.2 | -2.9 | 52.7* | -0.6 | -1.9
O=[N+]([O-])c1nn(-c2ccc3c(c2)OCCO3)n(O)c1=NC1CCCCC1 | 0.8 | 117.7* | ? | -3.2 | 7.4
O=C(CCCCCn1c(=S)[nH]c2ccc(N3CCOCC3)cc2c1=O)NCc1cccc(Cl)c1 | -1.0 | -2.6 | 7.7 | 38.9* | -0.2
Cc1ccc[n+](CC(=O)Nc2cccc([N+](=O)[O-])c2)c1 | -0.8 | -14.1 | -8.8 | -27.4 | 31.6*
c1ccc(Cn2cc(CNc3ccccc3)nn2)cc1 | 0.0 | -5.0 | 0.1 | -3.4 | 41.8*
Cc1ccc(CN2C(=O)CC(c3ccc(Cl)cc3)c3c(C)nn(-c4nc(C)cc(C)n4)c32)cc1 (centres undefined) | 6.2 | nt | nt | -15.3 | nt
COCCNc1nc(-c2ccccc2)nc2ccccc12 | 1.2 | -2.2 | 7.5 | 8.4 | -5.5
CCOc1ccc2[nH]c(=O)c(CN(CCO)Cc3nnnn3CCc3ccccc3)cc2c1 | -0.4 | -8.8 | -3.7 | -6.6 | 38.9*
COc1cccc(CN2CCN(C(=O)c3cccc(OC)c3)CC2)c1 | -0.4 | -17.9 | -5.3 | 2.1 | 3.7
CCN(c1cccc(C)c1)c1ncnc2c1cnn2-c1cccc(Cl)c1 | 0.0 | nt | nt | -7.9 | nt
COc1ccc(CN2C3CCCC2CC(NC(=O)Nc2ccccc2C)C3)cc1 (centres undefined) | nt | -20.5 | -1.4 | nt | nt
Cc1ccc(NC(=O)CN2CCCCCC2)cc1Br | 3.8 | -7.1 | 0.4 | -31.4 | 41.5*
CC(=O)N1c2ccc(S(=O)(=O)N3CCCC3C(=O)Nc3ccc(C)cc3)cc2CC1C (centres undefined) | -0.4 | -2.2 | 14.1 | 4.8 | 36.7*
CCOc1ccc(C2=CC(c3cc(Br)ccc3F)n3ncnc3N2)cc1Cl (centres undefined) | nt | nt | nt | -9.0 | nt
Cc1cc(C)nc(N2CCN(c3nc(C)cc(C)n3)CC2)n1 | -1.4 | nt | nt | -5.2 | 0.3
COc1ccccc1NC(=O)NCC1(N(C)C)CCCCC1 | 0.0 | -15.9 | -4.3 | -17.2 | 58.7*
Cc1ccc2c(c1)c1c3n2CCN(C(=O)c2cccc(C(F)(F)F)c2)C3CCC1 (centres undefined) | 0.6 | nt | nt | -2.6 | nt
S=C(Nc1ccc2c(c1)OCO2)NC1CCN(Cc2ccccc2)CC1 | 0.4 | -17.4 | -2.9 | -25.7 | 58.9*
COc1ccc2nc(NC(=O)C3CCN(S(=O)(=O)c4cnc[nH]4)CC3)sc2c1 | -0.1 | -7.3 | -1.0 | 15.8 | 32.3*
SMILES | D2 ag-1 | D2 PAM-1 | D2 ag-2 | D2 PAM-2 | D2 antag
c1ccc(CN2C3=NCCCN3c3ccccc32)cc1 | -2.9 | -14.5 | 3.3 | 11.6 | -24.6
COc1cccc(OCC(=O)Nc2ccc(OC)c(OC)c2)c1 | -1.8 | -0.7 | -0.3 | 32.0* | -13.1
COc1ccc2ccccc2c1CN1CCN(C)CC1 | 1.2 | -34.7 | -1.6 | -17.7 | 39.8*
CCOc1ccc(N(CC)S(=O)(=O)N2CCCC(C(=O)NCc3ccccc3Cl)C2)cc1 (centres undefined) | 0.2 | nt | nt | -4.8 | nt
NC(=O)c1c(NC(=O)Cc2ccccc2)sc2c1CCN(Cc1ccccc1)C2 | 0.6 | -10.8 | 2.7 | -18.5 | 47.4*
CCN1CCCC1CNC(=O)c1cc(OC)c(OC)c(OC)c1 (centres undefined) | 0.5 | -37.1 | 0.3 | -21.4 | -18.6
Cc1ccc(C(=O)c2oc3ccccc3c2NC(=O)c2cc(=O)c3ccccc3o2)cc1 | 0.7 | nt | nt | 10.0 | nt
Cc1nnc(C)c2c(C)n(-c3ccc4ncccc4c3)c(C)c12 | 0.3 | -2.6 | 2.2 | 1.4 | 32.4*
CC(=O)N(Cc1cccnc1)Cc1cc2ccccc2[nH]c1=O | -0.4 | -9.4 | -0.8 | -7.6 | -8.9
O=C(CSC1=NS(=O)(=O)c2cc(F)ccc2N1)NCCc1ccccc1 | 36.0* | -19.3 | -4.9 | -5.7 | 23.8
COc1ccc(CCC(C)Nc2ccccc2F)cc1 (centres undefined) | -0.9 | 0.1 | -1.0 | 5.4 | -17.7
CC(C)c1ccc(NC(=O)CCn2c(=O)c3cccn3c3ccccc32)cc1 | 4.3 | nt | nt | -2.7 | nt
CCN(CC)CCNC(=O)c1cc2c(-c3ccc(Cl)cc3)nn(C)c2s1 | 6.5 | 10.5 | 0.4 | -14.0 | 2.3
COC(=O)Cn1c(SCc2ccccc2)nc2ccccc21 | -0.6 | -3.8 | -0.5 | 31.3* | -1.4
O=C1c2ccccc2CCCC12N=NCC2c1cccc2ccccc12 (centres undefined) | nt | 118.6* | ? | nt | nt
COc1nc2ccccc2nc1N1CCN(Cc2ccc3c(c2)OCO3)CC1 | -1.2 | -34.4 | -3.0 | -26.6 | 51.0*
O=C1C(=O)c2c(ccc3ccccc23)-c2ccccc21 | nt | 58.8* | ? | nt | nt
CCc1ccccc1NC(=S)NC1CC2CCC(C1)N2Cc1ccco1 (centres undefined) | -0.5 | -24.4 | 0.3 | -10.9 | 7.2
CCOCCCNS(=O)(=O)c1ccc2c(c1)OCCO2 | 0.5 | -2.7 | -0.5 | -1.0 | -0.8
CNC(=S)N1N=C(c2ccc(OC)cc2)CC1c1ccccc1Cl (centres undefined) | -0.1 | 0.7 | -1.8 | 7.4 | 33.5*
COc1ccc(Cl)cc1NC(=O)Cn1c(=O)c(-c2ccccc2NC(C)=O)nc2ccccc21 | -1.5 | nt | nt | 4.5 | nt
O=C(COC(=O)C1CCN(S(=O)(=O)c2cc([N+](=O)[O-])ccc2Cl)CC1)Nc1ncc(Cl)cc1Cl | 0.9 | 70.4* | 2.7 | -6.9 | 14.3
OC(C#CCCN1CCCCC1)(c1ccccc1)c1ccccc1 | 2.1 | -11.2 | 0.5 | -31.4 | 33.4*

Assay outcomes as filed in PubChem.
